Assay results published in PubChem BioAssay (NCI).
About 83,000 compounds went through this panel and 20% of them were active in at least one assay; those are over-represented in the sample as a whole.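 Percent growth is the endpoint: 0 to 100 indicates growth inhibition (40 means 60% inhibition), 0 means no net growth, and negative values indicate cell death.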 Unmarked numbers belong to inactive results. Activity calls are given as the source filed them. How the source made its calls: active means growth percent below 10; inactive means the rest.

Legend:
Assay in all cases: NCI-60 one-dose screen, 48 h (100 = growth as untreated, 0 = no growth, -100 = all killed)
Conditions in all cases: 10 µM unless noted
[1] = system: NCI-H23 lung
[2] = system: NCI-H226 lung
[3] = system: HOP-62 NSCLC
[4] = system: NCI-H460 lung
[5] = system: HOP-92 NSCLC
[6] = system: NCI-H522 lung
[7] = system: A549/ATCC NSCLC
[8] = system: 786-0 renal
[9] = system: DU-145 prostate
[10] = system: K-562 leukemia
[11] = system: MALME-3M melanoma
[12] = system: MDA-MB-231 breast
[13] = system: RXF 393 renal
[14] = system: SF-268 CNS
[15] = system: SF-295 CNS
[16] = system: SF-539 CNS
[17] = system: UACC-257 melanoma
[18] = system: M14 melanoma
[19] = system: NCI-H322M lung
[20] = system: COLO 205 colon

SMILES	growth [1]	growth [2]	growth [3]	growth [4]	growth [5]	growth [6]	growth [7]	growth [8]	growth [9]	growth [10]	growth [11]	growth [12]	growth [13]	growth [14]	growth [15]	growth [16]	growth [17]	growth [18]	growth [19]	growth [20]
Cl.Fc1c[c-]c(-c2ccccn2)c(F)c1.[Pt].c1ccc([PH+](C[PH+](c2ccccc2)c2ccccc2)c2ccccc2)cc1	-78.1% (active)	-65.9% (active)	-55.4% (active)	-63.5% (active)	-74.2% (active)	-60.1% (active)	-58.5% (active)	-68.1% (active)	-94.8% (active)	-18.5% (active)	-92.9% (active)	-83.8% (active)	-91.6% (active)	-70% (active)	-87.6% (active)	-86.4% (active)	-48.6% (active)	-87.1% (active)		
CCCCOC(=O)c1ccc(NC(=O)C(C)N2CCOCC2)cc1 (stereo not drawn)	98.5%	84.3%	99.5%	105%	76.7%	67.9%	97.3%	99.1%	107%	91.1%	91.8%	102%	102%	103%	101%	102%	98.3%	93.7%		
CC1(C)C(=O)/C(=C\c2cccnc2)C[C@]2(C)[C@H]3CC=C4[C@@H]5C[C@@](C)(C(=O)O)CC[C@]5(C)CC[C@@]4(C)[C@]3(C)CC[C@@H]12	102%	92.9%	96.6%	101%	88.9%	87.1%	78.8%	101%	104%	80.7%	126%	101%	92.2%	98.9%	93.9%	101%	87.7%	100%		
Clc1ccc(-c2cn(-c3ccccc3)c(-c3ccccc3)n2)cc1		80.9%	76.9%	104%	68.7%	55.2%	71.3%	81.3%	93.9%	18.4%	111%	98.9%	132%	96.9%	98.8%	102%	173%		95.9%	107%
C=C1c2c(C)nn(-c3ccc(O)cc3)c2N(C)C23C[C@@H]1C1(C)c4c(C)nn(-c5ccc(O)cc5)c4N(C)C(C)(C[C@H]12)C3 (stereo partly drawn)		11.8%	37%	20.1%	7.18% (active)	20.7%	31.3%	34.3%	45%	18.1%	58.7%	14.8%	19.9%	48%	26.9%	23.7%	29.1%	15.5%	59.4%	
Cc1ccc(S(=O)(=O)N(CC[C@@H]2C[C@H]2c2cc3ccccc3o2)C(=O)NC2CCCCC2)cc1		87.3%	93.1%	104%	110%	86%	101%	95.4%	107%	91.1%	96.1%	90.1%	106%	98.8%	110%	95%	108%	96.5%	108%	
CN1CCN(C(=O)[C@]23CCC(C)(C)C[C@@H]2C2=CC[C@@H]4[C@@]5(C)Cc6c([nH]c7ccccc67)C(C)(C)[C@@H]5CC[C@@]4(C)[C@]2(C)CC3)CC1		86.9%	80%	75.8%	70.7%	78.2%	69.4%	74.4%	84.6%	66.1%	90.2%	79%	80.1%	84.6%	92.2%	76.7%	86.1%	78%	88.6%	
C[C@@H]1C(=O)N(C[C@H](Cc2ccccc2)NC(=O)OCc2ccccc2)[C@]1(Cc1ccccc1)C(=O)OC(C)(C)C		62.2%	80.2%	66.6%	54.5%	45%	47.2%		87.1%	40.5%	79.5%	66.4%	71.2%	65.7%	69.6%	87.1%	66.1%		86.7%	62%
